# Bioassay records as filed in PubChem BioAssay.
# HCV inh = inhibitors of hepatitis C virus infection | Huh7.5.1 HCVcc-Cre infection, luciferase reporter, 44 h | Potency, µM (highest dose often 41.8 µM), most hits filed as inhibitors | AID 651820 | hit rate 3.4% among 340,000; active means well fitted inhibition curve with a large enough effect; inconclusive means small, poorly fitted or top-dose-only effect, or another doubt; inactive means no such curve, though single readings can be large or run the other way
#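 Infectious HCVcc-Cre (~0.5 moi) was added to cells just after compound, with cells seeded 4 h earlier at 1,000 per well. Luciferase activity after 44 h culture reported infection; substrate was incubated 15 min at room temperature before reading.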
# HCMV antiviral = blocks human cytomegalovirus replication. HFF cells, HCMV-luciferase reporter, 72 h; active compounds read low. hit rate 4.5% among 410,000. activity change, negative = inhibition, % at 57.5 µM; in the data active means activity change below about -60%; inconclusive means no clear call, values can overlap the other calls; inactive means above about -39%
#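 Inhibition of viral replication was scored as loss of reporter luminescence in HFFs infected with HCMV-luciferase (MOI 1 PFU/cell) for 72 h; compounds tested at 2 doses, normalized to buffer and Salinomycin controls.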
# Vaccinia Venus = vaccinia inhibition (Venus reporter); AID 720580; Potency, µM (series often up to 36.5 µM), hits mostly inhibitors; hit rate 0.46% among 330,000; Vaccinia virus Venus reporter expression, fluorescence; calls by dose curve; tested in A549 cells; further: nearly all actives have a fitted effect of over 30% in size
# MARV entry inh = Marburg virus entry inhibition; Marburg virus pseudotyped entry inhibition, cell reporter; Potency, µM (top dose mostly 37.8 µM), actives largely listed as inhibitors; hit rate 1.8% among 300,000; calls by dose curve; tested in HEK293 cells
# Lassa entry inh = blocks Lassa virus binding to or entry into cells. Potency, µM (doses to about 37.9 µM), actives largely listed as inhibitors. AID 540256. hit rate 1.2% among 300,000. Lassa virus pseudotype entry inhibition, cell reporter; calls by dose curve; tested in HEK293 cells; further: nearly all actives have a fitted effect of over 50% in size
# Vaccinia mCherry = vaccinia inhibition (mCherry reporter); Vaccinia virus mCherry reporter infection, fluorescence; Potency, µM (highest dose often 36.5 µM), actives largely listed as inhibitors; hit rate 0.63% among 310,000; calls by dose curve; tested in A549 cells; further: nearly all actives have a fitted effect of over 35% in size
# Hits are given with their value; - = inactive; ? = inconclusive; . = not tested or not shown; ! = not active in a repeat; [ ] = another dose, or the depositor's remark. A selection: hits, their analogues and other compounds. The true share with any hit is near 7.8%.
SMILES,HCV inh,HCMV antiviral,Vaccinia Venus,MARV entry inh,Lassa entry inh,Vaccinia mCherry
Cn1c(=O)c2c(nc(NCc3ccco3)n2C/C=C/c2ccccc2)n(C)c1=O,2.5µM,-96,?,13µM,10µM,.
CCn1c(C)nc2cc(C(=O)n3cc(C(=O)c4cc(F)ccc4O)cn3)ccc21,-,.,.,.,.,.
Cc1ccc(C(=O)N2C(=S)C(c3ccc(F)cc3)=NC23CCN(C)CC3)cc1,?,-85,-,?,?,-
CCN(CC)CCN1C(=O)C(=O)/C(=C(/O)c2c(C)[nH]c(C(=O)OC)c2C)[C@@H]1c1cccc(OC)c1,.,.,.,-,.,.
Cc1nnc(NC(=O)c2nc(S(=O)(=O)Cc3ccccc3C)ncc2Cl)s1,?,-102,.,.,.,.
CC(=O)Nc1ccc(-c2nnc(SCc3ccccc3)n2C)cc1,.,.,-,.,.,-
CCN(CC)CCn1c2ccccc2c2nc3ccc([N+](=O)[O-])cc3cc21,?,-98.3,-,?,?,-
CN1/C(=C\C(=S)NC(=O)c2cccc(Br)c2)C(C)(C)c2ccccc21,11.2µM,-95.6,-,?,-,-
Cc1cccc(Cl)c1NC(=O)N1CCN(c2ccnc3cc(Cl)ccc23)CC1,?,-65.1,.,.,.,.
COc1ccc(S(=O)(=O)N2CCC(Oc3ccc(-n4cnnn4)cc3)CC2)cc1OC,.,-64,-,-,-,-
Cc1ccc(C2=C(O)c3ccccc3C(=O)C2=O)cc1,-,-,.,.,.,.
COc1cccc2cc(C(=O)N3CCc4ccccc43)c(=O)oc12,-,-71,-,-,-,-
C=CC[C@H](CC(=O)N(CCO)Cc1ccccc1)C(=O)N[C@H](COC(=O)[C@H](CC=C)CC(=O)OC(C)(C)C)Cc1c[nH]c2ccccc12,25µM,-,-,.,.,-
Cc1cc(C)n(-c2nnc(Nc3ccc(C)c(Cl)c3)c3ccccc23)n1,.,-97.7,-,-,-,-
O=C(NCCc1ccc(Cl)cc1)c1cnc2sc(N3CCCC3)nn2c1=O,.,-,-,.,-,-
Cc1ncc(CO)c(CNc2ccc(Oc3ccccc3)cc2)c1O,11µM,-70,-,-,?,?
CCCCc1ccc(S(=O)(=O)N[C@H]2CC[C@@]34CCCN3C(=O)CCC[C@H]4[C@H]2C)cc1,.,-,.,.,.,.
COCCCNc1nc2c(c(=O)[nH]c(=O)n2C)n1C[C@@H](O)COc1ccccc1,.,.,.,-,.,.
CCOC(=O)C(NC(C)=O)C(OC(C)=O)c1cccc(N(CCCl)CCCl)c1 (centres undefined),-,-64,-,?,?,.
COc1ccccc1N1CCN(C(=O)c2nc(SC)ncc2Cl)CC1,.,-,-,-,?,-
COCC(=O)Nc1cc(C(=O)N2CCN(C3CCCC3)C(=O)C2)c2c(c1)nc(-c1ccncc1)n2C,.,.,-,.,.,-
Cn1c(CN2CCCCC2)nc2cc(NC(=O)c3cccc(Br)c3)ccc21,5.62µM,-95.0!,?,?,?,-
NC(CSC1(c2ccc(F)cc2)c2ccccc2-c2ccccc21)C(=O)O (centres undefined),.,-68,-,.,.,-
Cc1cccc(Nc2cc(C)nc3ccccc23)c1,?,?,-,?,?,-
CC(C)(C)C1CCc2onc(C(=O)Nc3sc4c(c3C#N)CCCC4)c2C1 (centres undefined),.,-,-,-,-,-
SMILES,HCV inh,HCMV antiviral,Vaccinia Venus,MARV entry inh,Lassa entry inh,Vaccinia mCherry
CCc1nnc(NC(=O)c2nc(S(=O)(=O)Cc3cccc(C)c3)ncc2Cl)s1,11µM,-101,-,?,?,-[7.34 µM]
CCc1nc2ccc(C(=O)Nc3cccc(NS(C)(=O)=O)c3)cn2c1N(CC)CCOC,.,-,-,.,.,-
COc1ccc(NS(=O)(=O)c2cnc(N)nc2)cc1Cl,.,-,-,.,?,-
Cc1cc(NC(=O)CCC(=O)N(c2ccc(F)cc2)C2(C(=O)NC3CCCCC3)CCCC2)no1,-,-,?,11µM,-,-
Cc1cc(C)cc(N(CCC(=O)O)S(=O)(=O)c2ccc(Cl)cc2)c1,-,-69,-,-,-,-
COCCNc1nc2c(c(=O)n(C)c(=O)n2C)n1CCCc1ccccc1,.,-,-,.,.,-
COC(=O)C(c1cccc(OC)c1)(c1cn(C)c2ccccc12)C(Nc1ccccc1)c1ccccc1 (centres undefined),.,-,.,.,.,.
c1ccc2c(c1)[nH]c1c(N3CCN(C4CCCCC4)CC3)ncnc12,-,-,-,?,-,-
CCN(C(=O)C1CCCN(c2nc(-c3ccc(OC)cc3)no2)C1)c1ccccc1F (centres undefined),?,-,?,.,.,?
c1ccc(-n2nnnc2Sc2ncnc3sc4c(c23)CCCC4)cc1,-,-,-,?,?,-
CC(C)c1nn2c(=O)cc(COC(=O)C3CCCCC3)nc2s1,.,-,-,.,-,-
CC(C)c1ccc(NC(=O)Cn2c(=O)oc3cc(S(=O)(=O)N4CCCC4)ccc32)cc1,.,-,?,?,-,?
Cc1nc2ccccc2c(=O)n1/N=C/c1ccccn1,-,?,-,-,-,-
O=C(Nc1ccncc1)C1COc2ccccc2O1 (centres undefined),-,-,-,-,-,-
Nc1nc(CSC(=S)N2CCCCC2)nc(Nc2ccccc2)n1,-,-,-,?,?,-
COc1ccccc1Nc1nc(N)nc(CN2CCN(c3ccccc3F)CC2)n1,-,-,-,-,?,?
CCOC(=O)c1c(C)n(C)c2cc(-c3ccc(C)cc3)c(O)cc12,?,?,-,-,-,-
CCN(CC)S(=O)(=O)c1ccc(C(=O)NCC2CCCCC2)cc1,-,-,-,-,7.1µM,-
COc1ccc(-c2nc3scc(CCNS(=O)(=O)c4ccc5c(c4)OCCO5)n3n2)cc1OC,.,-,-,.,-,-
CCn1cc(C2=NCC(C)O2)c2ccccc21 (centres undefined),14µM,-,.,-,-,.
CCCOc1cccc(C2c3c(oc4cc(C)c(C)cc4c3=O)C(=O)N2CCCN2CCOCC2)c1 (centres undefined),.,?,-,?,-,-
CCN(CC)P(=O)(Nc1ccc(C)cc1Br)c1ccc(N(C)C)cc1NC(=O)c1ccco1 (centres undefined),?,-78,-,11µM,.,-
CCCCNC(=O)C1=C(N)C(C(=O)Nc2ccc(C)c(S(=O)(=O)N3CCCCC3)c2)SC1=Nc1ccc(C)cc1C (centres undefined),-,-,-,13µM,-,-
COc1ccc(CC(=O)Nc2cccc(S(=O)(=O)N3CCOCC3)c2)cc1OC,3.5µM,-66,.,.,.,.
C/C(CC1CC(C)(C)OC1=O)=N\NC(N)=S (centres undefined),-,?,-[7.34 µM],-,-,-[7.34 µM]
CCCCn1cc(C(=O)c2cc(Br)ccc2O)cc(C#N)c1=O,11.2µM,-,?,?,?,.
COc1ccc(-c2cc(C(F)(F)F)nc(N3CCN(C)CC3)n2)cc1OC,?,-,-,12µM,-,-
CCOc1ccccc1N/C(=N/c1nc(C)cc(C)n1)NC(=O)Nc1ccc(Cl)c(Cl)c1,-,.,.,-,-,.
CCOc1ccc(CN(C)C(=O)CCNC(=O)c2ccco2)cc1,-,-,.,.,.,.
Cc1ccc(CNC(=O)CCCn2c(=O)c3ccccc3n(Cc3ccccc3C)c2=O)cc1,.,-,-,-,-,-
